Measurements taken from PubChem BioAssay (NCI).
This is part of a sample that, as a whole, favours compounds with a hit. Of some 83,000 tested, about 20% had one in any assay.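 Activity criterion: percent growth below 10, measured after cells in 96-well plates were exposed to a single compound concentration for 48 hours.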 Unmarked numbers belong to inactive results. Activity calls are given as the source filed them.

Assays:
Assay in all cases: NCI-60 one-dose screen, 48 h (100 = growth as untreated, 0 = no growth, -100 = all killed)
Details in all cases: 10 µM unless noted
[1] = system: BT-549 breast
[2] = system: MDA-MB-435 melanoma
[3] = system: SW-620 colon
[4] = system: HCT-116 colon
[5] = system: HCC-2998 colon
[6] = system: KM12 colon
[7] = system: T-47D breast
[8] = system: MCF7 breast

SMILES	growth [1]	growth [2]	growth [3]	growth [4]	growth [5]	growth [6]	growth [7]	growth [8]
O=S(=O)(CC(O)(c1ccccc1)c1ccccc1)CC(O)(c1ccccc1)c1ccccc1	102%	89.9%	89.6%	77.7%	93.1%	87.6%	–	–
CC(C)(C)n1cc(-c2ccnc(NCCCNS(=O)(=O)c3ccc(Br)cc3)c2)c(-c2cccc(O)c2)n1	–	–	7.75% (active)	22.6%	-56.1% (active)	1.78% (active)	29.9%	7.27% (active)
COc1cc(Cn2cc3c(c2)-c2oncc2CC3)cc(OC)c1OC	36.7%	-29.9% (active)	27.1%	8.52% (active)	12.1%	3.04% (active)	–	13.2%
O=[N+]([O-])c1ccc(/C=C/C2(CCl)OCCO2)cc1	–	–	86.5%	61.3%	98.5%	104%	95.1%	106%
COc1cc(C2CC(c3ccc4c(c3)OCO4)=NN2C(C)=O)cc(OC)c1OC (stereo not drawn)	60.7%	-49% (active)	26.6%	30.9%	47.8%	30.6%	–	17.4%
Nc1nc(-c2ccccc2)c(CCCOc2ccc(NC(=O)CBr)cc2)c(=O)[nH]1	100%	94.6%	108%	103%	107%	109%	–	78.8%
C1=Cc2ccccc2N(c2nnc(-c3ccccc3)o2)c2ccccc21	–	–	99.9%	66.6%	121%	92.3%	100%	87.6%
CCOC(=O)CC(=O)OC	101%	110%	98.8%	104%	104%	115%	–	91.5%
CN(C)CCCC(C#N)c1ccccc1 (stereo not drawn)	111%	115%	106%	107%	105%	111%	–	100%
NC(=S)N/N=C1\CCCC(C(F)(F)F)C1 (stereo not drawn)	96.3%	–	98.5%	8.77% (active)	104%	–	–	27.3%
c1ccc(-c2nnc(-c3ccccn3)s2)nc1	–	–	99.8%	86.8%	46.2%	97.3%	33.9%	–
CN(C)c1nc2c(N)ncnc2n1C1OC(CO)C(O)C1O (stereo not drawn)	99.9%	112%	109%	105%	110%	105%	–	99.4%
COc1cc(C2CC(c3ccc4c(c3)OCO4)=NN2C=O)cc(OC)c1OC (stereo not drawn)	40.3%	-25.9% (active)	27%	20.6%	64.2%	23.3%	–	16.8%
COc1ccc(NC(=O)CSc2nc(-c3ccc(OC)c(OC)c3)cc(-c3cc(OC)c(OC)c(OC)c3)n2)cc1	95.5%	112%	105%	90.3%	111%	98.4%	–	94%
CN(C)c1ncnc2c1ccn2C1OC(CO)C(O)C1O (stereo not drawn)	57.3%	62.3%	36.3%	37%	22.7%	84.1%	–	-7.76% (active)
S=C1CC(=S)NC(=S)N1	110%	112%	98.2%	105%	104%	98.9%	–	94.1%
Cc1cc(C2(c3cc(C)c(O)cc3C)OS(=O)(=O)c3ccccc32)c(C)cc1O	–	–	106%	103%	101%	106%	102%	78.5%

SMILES	growth [1]	growth [2]	growth [3]	growth [4]	growth [5]	growth [6]	growth [7]	growth [8]
NNc1cccc(/C=C/c2ccccc2)cc1=O	69.1%	73.2%	54.7%	33.8%	70.2%	59%	–	36.1%
O=C(O)Cc1cccc(=O)c(O)c1C(=O)O	102%	109%	106%	102%	106%	104%	–	100%
O=c1[nH]c(-c2ccccc2)nc(CN2CCCCC2)c1O	109%	110%	104%	105%	100%	108%	–	104%
CCCCCCCCCCCCCCCCNC(=O)OC(C)C	95.8%	–	18.9%	20.8%	57.1%	0.501% (active)	–	1.73% (active)
CCN(CC)CCOC(=O)C(c1ccccc1)(c1ccccc1)C(C)C	–	90.8%	97.3%	92.2%	96.9%	90.7%	86%	–
CCCOC(=O)n1cccc1	103%	110%	102%	103%	104%	99.7%	–	95%
CCOC(=O)C1CCNC(=O)C1=O (stereo not drawn)	107%	113%	108%	107%	104%	109%	–	–
CC[N+](CC)=c1cc2oc3cc(N(C)C)ccc3nc-2cc1C	60.2%	50.8%	15.9%	7.17% (active)	32.3%	33.3%	–	–
Nc1nc(=O)c2ccccc2s1	101%	102%	116%	107%	107%	112%	–	103%
CCC1=CCC[C@@]2(C)CCC[C@@]3(C)CCCC(C)(C)[C@]1([O-])[O+]32	101%	103%	101%	102%	104%	110%	–	98.8%
COc1cc(/C=C/C(=O)N2CCN(C(=O)/C=C/c3cc(OC)c(OC)c(OC)c3)CC2)cc(OC)c1OC	88.1%	115%	105%	98.3%	102%	115%	–	113%
COc1ccc(C2=CC(c3cc(OC)c(OC)c(OC)c3)NC(=O)N2)cc1OC (stereo not drawn)	8.72% (active)	7.31% (active)	17.3%	13.4%	18.7%	-26.8% (active)	–	15%
Cc1ccc2nc(Cl)cc(=O)n2c1	102%	106%	108%	105%	121%	107%	–	107%
CC(C)OC(=O)N1CCOCC1	101%	117%	95.4%	102%	104%	100%	–	100%
CC(C)CC1NC(C)(C)CO1 (stereo not drawn)	116%	113%	106%	114%	102%	110%	–	104%
CC(NNC(C)c1ccccc1)c1ccccc1 (stereo not drawn)	113%	112%	96.1%	107%	103%	115%	–	113%
